Six1-Eya2 blk: qHTS Assay for Inhibitors of the Six1/Eya2 Interaction; Homeobox protein SIX1 (Homo sapiens) + Protein phosphatase EYA2 (Homo sapiens), …; AlphaScreen GST-Six1/His-Eya2 binding, biochemical; hits give low values; activity change, % (test concentration not listed); actives 0.56% (n = 360,000); AID 651725, 2012; in the data active means activity change below about -65%; inconclusive means mostly about -30% to -63%
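GST-Six1 + His-Eya2 (5X stock: 250/500 nM); Tris pH 8.0, 300 mM NaCl, 0.05% BSA, 0.02% Tween 20; GSH donor/Ni acceptor beads; 1 h 37 °C dark; AlphaScreen readout.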
BAZ2B inh: qHTS Assay for Inhibitors of BAZ2B; Bromodomain adjacent to zinc finger domain protein 2B (Homo sapiens), Q9UIF8; AlphaScreen BAZ2B-H3K14Ac peptide displacement; Potency, µM (series often up to 114 µM), most hits filed as inhibitors; actives 4.4% (n = 360,000); further: nearly all actives have a fitted effect of over 60% in size
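Multi-concentration screen (max 110 uM) measuring displacement of acetylated histone H3 peptide from BAZ2B by AlphaScreen, using 50 nM protein, 50 nM peptide and 10 ug/mL streptavidin donor plus Ni-chelate acceptor beads.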
CtBP-E1A inh: qHTS Assay for Inhibitors of the CtBP/E1A Interaction; CtBP / adenovirus E1A interaction (AlphaScreen); activity change, % (concentration not given with the values); AID 651724, 2012; actives 0.49% (n = 340,000); AlphaScreen GST-E1A/His-CtBP binding, 1536-well; hits give low values; in the data active means activity change below about -65%; inconclusive means mostly about -30% to -63%
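Steps: dispense buffer (Tris pH 8.0, NaCl 300 mM, TCEP 1 mM, BSA, Tween 20); add 5X protein mix (GST-E1A, His-CtBP, 125 nM each); pin 23 nL compound; 2 h at 37 °C, dark; add 5X beads (50 ug/mL); 1 h; read.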
JMJD2A Tudor inh: qHTS Assay for Inhibitors of JMJD2A-Tudor Domain. Lysine-specific demethylase 4A (Homo sapiens), O75164. Potency, µM (series often up to 114 µM), usual class: inhibitors. AlphaScreen JMJD2A-Tudor / H3K4me3 peptide binding. actives 4.4% (n = 390,000); further: nearly all actives have a fitted effect of over 50% in size
G9a inh: qHTS Assay for Inhibitors of Histone Lysine Methyltransferase G9a. Histone-lysine N-methyltransferase EHMT2 (Homo sapiens), Q96KQ7. G9a H3K9 monomethylation, AlphaScreen, 2 h. Potency, µM (top dose mostly 102 µM), most hits filed as inhibitors. actives 8.8% (n = 350,000). AID 504332, 2011; further: nearly all actives have a fitted effect of over 75% in size
Target sequence (Q96KQ7 913-1193 limits assumed): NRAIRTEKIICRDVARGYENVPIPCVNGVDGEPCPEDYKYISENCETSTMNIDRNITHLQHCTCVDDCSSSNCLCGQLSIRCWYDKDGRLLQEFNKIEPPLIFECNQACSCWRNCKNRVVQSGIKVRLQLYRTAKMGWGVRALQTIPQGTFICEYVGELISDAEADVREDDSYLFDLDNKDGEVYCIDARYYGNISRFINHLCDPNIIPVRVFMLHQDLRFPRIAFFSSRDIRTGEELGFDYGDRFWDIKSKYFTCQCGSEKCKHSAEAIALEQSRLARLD
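G9a (20 nM) was preincubated 15 min with compound, then reacted 2 h at room temperature with 500 nM biotin-H3K9 peptide and 20 µM SAM. Monomethyl-H3K9 detected by AlphaScreen using anti-H3K9me1 antibody.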
HP1b chromo inh: HTS for Inhibitors of HP1-beta Chromodomain Interactions with Methylated Histone Tails; Chromobox protein homolog 1 (Homo sapiens), P83916; AlphaScreen HP1-beta / biotin-H3K9me3 peptide binding; Potency, µM (series often up to 114 µM), most hits filed as inhibitors; actives 0.56% (n = 390,000); AID 540317, 2011; further: nearly all actives have a fitted effect of over 70% in size
Target sequence (P83916 whole entry, looked up): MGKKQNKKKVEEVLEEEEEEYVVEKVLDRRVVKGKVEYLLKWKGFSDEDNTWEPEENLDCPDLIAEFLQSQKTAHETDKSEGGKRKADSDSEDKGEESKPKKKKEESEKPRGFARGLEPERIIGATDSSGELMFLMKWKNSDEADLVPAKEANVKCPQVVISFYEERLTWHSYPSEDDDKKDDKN
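AlphaScreen: HP1-beta (50 nM) preformed 30 min with biotin-H3(1-18)K9me3 peptide (50 nM) in PBS pH 7.4, 0.01% Tween-20. Compound added for 30 min at RT, then streptavidin donor/nickel chelate acceptor beads (10 ug/mL) for 30 min.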
Hits are given with their value; . = inactive; ? = inconclusive; / = not tested or not shown; [ ] = remark or other dose. This is a sample that favours compounds with a hit; in the whole collection about 10% have one here. Unless noted, the call rests on the fitted dose curve; in most records, active means well fitted inhibition curve with a large enough effect; inconclusive means small, poorly fitted or top-dose-only effect; inactive means no such curve, though single readings can be large or run the other way.

SMILES	Six1-Eya2 blk	BAZ2B inh	CtBP-E1A inh	JMJD2A Tudor inh	G9a inh	HP1b chromo inh
Cc1ccc(-c2n[nH]c(=S)n2C)cc1Cl	.	.	.	3.16µM	?	.
Fc1ccc(Br)cc1C1C=C(c2cccnc2)Nc2ncnn21 (configuration not stated)	.	.	.	?	44.7µM	.
CCC(Sc1nc2ccccc2c2nc(CCc3c(C)n[nH]c3C)nn12)C(=O)Nc1ccccc1F (configuration not stated)	/	.	/	.	.	.
O=c1cc(N=Nc2ccc(Cl)cc2)[nH]c(=O)[nH]1	.	.	.	.	45µM	.
Cc1ccc(-c2nnc(Nc3ccc(C(N)=O)cc3)c3ccccc23)cc1S(N)(=O)=O	/	.	/	.	.	.
COc1cccc(-n2c(=O)c3cc(OC)c(OC)cc3n(CC(=O)Nc3ccccc3)c2=O)c1	/	.	/	.	.	.
CCCCNC(=S)NC(C)(C)CO	.	.	/	.	11.2µM	.
Nc1nc2nn(-c3ccccc3)nc2c(=O)[nH]1	?	.	/	.	.	.
COc1ccc(/C=C2/C(=O)ON=C2C)cc1Br	.	.	.	.	?	.
COCCN(C(=O)COC(=O)COc1ccc2ccccc2c1)c1c(N)n(Cc2ccccc2)c(=O)[nH]c1=O	.	/	.	.	/	.
CCc1ccc(CNC(=O)c2ccc(NC(=O)N3CC(C)Sc4ccccc43)cc2)cc1 (configuration not stated)	/	.	/	.	.	.
CSc1ncccc1C(=O)NCC(=O)Nc1ccc(F)c(F)c1	.	.	.	.	3.16µM	.
N#Cc1cc2ccccc2n2nnnc12	.	.	.	.	50µM	.
COc1cc(OC)c(OC)cc1/C=C/c1nc2cc3ccccc3cc2c(=O)n1-c1ccccc1Br	/	.	/	?	?	.
COc1ccc(C2=NN3C(C2)c2ccccc2OC32C(=O)N(C)c3ccccc32)cc1 (configuration not stated)	.	.	.	.	25µM	.
Cc1nc(CN2CCN(C(=O)NC3(c4ccccc4)CC3)CC2)cs1	.	.	.	.[11.4 µM]	.[12.7 µM]	.
CC(C)Oc1ccc(C(=O)Nc2nnc3n2CCS3)cc1	/	.	/	.	.	.
COc1ccc(Cc2nc3ccc(C(=O)NCCc4ccc(Cl)cc4)cc3o2)cc1	/	.	/	.	.	.
O=C(NCc1ccccc1)c1ccc2c(c1)CCN2S(=O)(=O)c1ccc(Cl)cc1	/	.	/	.	.	.
O=C(Cc1cccs1)Nc1nc(-c2ccccc2)cs1	.	.	.	.	.	.
CCOC1=C/C(=C/c2c(N)n3nc(-c4ccccc4)sc3nc2=O)C=CC1=O	?	40µM	.	.	40µM	.
CCc1ccc(C2c3[nH]c4ccccc4c3CCN2C(=O)c2cc(C)nn2C)cc1 (configuration not stated)	.	?	.	?	16µM	.
O=C(NCc1ccncc1)C(=O)Nc1nccs1	.	?	.	?	14.1µM	.
O=C(O)Cn1c(CCS(=O)(=O)c2ccc(Br)cc2)nc2ccccc21	.	.	.	.	44.7µM	.
C[C@H](NC(=O)CNC(=O)[C@@H](NC(=O)[C@H](Cc1ccccc1)NC(=O)CNC(=O)CNC(=O)[C@@H](N)Cc1ccccc1)[C@@H](C)O)C(=O)N[C@@H](CCCN=C(N)N)C(=O)N[C@@H](CCCCN)C(=O)N[C@@H](CO)C(=O)N[C@@H](C)C(=O)N[C@@H](CCCN=C(N)N)C(=O)N[C@H](CN)CCCCN	/	/	/	/	.	/
SMILES	Six1-Eya2 blk	BAZ2B inh	CtBP-E1A inh	JMJD2A Tudor inh	G9a inh	HP1b chromo inh
O=C(NCc1ccco1)/C(=C\c1ccco1)NC(=O)c1ccccc1Cl	.	.	.	.	?	.
C/C(=N\NC(=S)Nc1ccccc1C)c1ccc(O)cc1	.	?	.	?	35µM	?
Cc1ccc2c(c1)C(N1CCCC1=O)CC(c1ccco1)N2 (configuration not stated)	.	.	.	.[11.4 µM]	10µM	.
COc1ccc2nc(S(=O)Cc3ncc(C)c(OC)c3C)[nH]c2c1 (configuration not stated)	.	32µM	.	28µM	1.4µM	14µM
COCCNC(=S)N/N=C(\C)c1ccc(O)cc1	.	.	.	.	.	.
Cc1nn(-c2ccccc2)c(Cl)c1C(=O)OCC(=O)NCCc1ccc(S(N)(=O)=O)cc1	.	.	.	.	50µM	.
CCOc1ccc(C2NC(=O)c3sc(=S)n(-c4ccccc4)c3N2)cc1 (configuration not stated)	.	?	.	.	32µM	.
Cn1c(NCc2ccccc2F)nc2ccccc21	/	.	/	.	.	.
COCCCNC(=O)Nc1ccc(Br)cc1Cl	.	.	.	.	.[12.7 µM]	.
COc1cc(/C=C2\SC(=Nc3ccc(O)cc3)NC2=O)cc(OC)c1O	?	.	-65.4	.	.	.
Cc1ccc(CN(Cc2cc3cc4c(cc3[nH]c2=O)OCCO4)Cc2nnnn2Cc2ccco2)cc1	.	.	.	.	13µM	.
COc1ccc(CNC(=O)CSc2ncc(S(=O)(=O)c3ccc(Br)cc3)c(=O)[nH]2)cc1	/	.	/	.	.	.
O=C(COc1ccc2oc3c(c2c1)CCCC3)Nc1ccc(Cl)cc1	/	.	/	.	.	.
O=C(CN1CC(=O)Oc2ccccc21)OCC(=O)c1ccccc1	-90.8	12.6µM	-92.1	20µM	?	.
COc1ccc(OC)c(NC(=O)c2cnn(-c3ccc(C)cc3)c2C2CCNCC2)c1	/	?	/	79.4µM	?	.
Cc1ccc(-n2ncc(C(=O)NCCN3CCN(C)CC3)c2C2CCN(C(=O)OC(C)(C)C)CC2)c(C)c1	/	.	/	.	.	.
COc1cc(/C=N/Nc2ccc(F)cc2F)cc(OC)c1OC	.	.	.	.	1.8µM	.
CC(C)Cn1cnc2c(c(-c3ccccc3)c(-c3ccccc3)n2Cc2ccco2)c1=N	.	?	.	?	?	.
CCCCNC(=O)c1cc2cc(OC)ccc2[nH]1	.	.	/	.	.	.
COc1cc(NC(=O)c2ccc(C)c(Cl)c2)ccc1NC(=O)c1cc2ccccc2o1	/	?	/	.	.	.
O=C(c1ccco1)N1CCN(C2=NS(=O)(=O)c3ccccc32)CC1	.	.	.	.	.[12.7 µM]	.
CCc1ccc(-n2nc3ccc(NC(=O)c4cc(Cl)c(OC)c(Cl)c4)cc3n2)cc1	/	.	/	.	?	.
CC(=O)Nc1cccc(C(=O)O)n1	?	22.4µM	.	?	8.91µM	.

Bioassay records: PubChem, National Center for Advancing Translational Sciences (NCATS)
